Bioassay records: PubChem BioAssay, Johns Hopkins Ion Channel Center
Compounds with a hit are over-represented: about 1.6% of the library has one in this group of screens.
KCNQ2 inh: rat KCNQ2 potassium channel inhibitors, primary screen, cell-based, CHO-K1, FluxOR thallium flux, B-score; B-score at 10 µM; 310,000 compounds, 1.1% hits; 20 min; hits give low values; Potassium voltage-gated channel subfamily KQT member 2 (Rattus norvegicus), O88943;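 active = fluorescence ratio B-score at most minus 3 library SDs, with starting brightness B-score within 2 library SDs, cut at about -5.5 in these data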
Target sequence (O88943 whole entry, looked up): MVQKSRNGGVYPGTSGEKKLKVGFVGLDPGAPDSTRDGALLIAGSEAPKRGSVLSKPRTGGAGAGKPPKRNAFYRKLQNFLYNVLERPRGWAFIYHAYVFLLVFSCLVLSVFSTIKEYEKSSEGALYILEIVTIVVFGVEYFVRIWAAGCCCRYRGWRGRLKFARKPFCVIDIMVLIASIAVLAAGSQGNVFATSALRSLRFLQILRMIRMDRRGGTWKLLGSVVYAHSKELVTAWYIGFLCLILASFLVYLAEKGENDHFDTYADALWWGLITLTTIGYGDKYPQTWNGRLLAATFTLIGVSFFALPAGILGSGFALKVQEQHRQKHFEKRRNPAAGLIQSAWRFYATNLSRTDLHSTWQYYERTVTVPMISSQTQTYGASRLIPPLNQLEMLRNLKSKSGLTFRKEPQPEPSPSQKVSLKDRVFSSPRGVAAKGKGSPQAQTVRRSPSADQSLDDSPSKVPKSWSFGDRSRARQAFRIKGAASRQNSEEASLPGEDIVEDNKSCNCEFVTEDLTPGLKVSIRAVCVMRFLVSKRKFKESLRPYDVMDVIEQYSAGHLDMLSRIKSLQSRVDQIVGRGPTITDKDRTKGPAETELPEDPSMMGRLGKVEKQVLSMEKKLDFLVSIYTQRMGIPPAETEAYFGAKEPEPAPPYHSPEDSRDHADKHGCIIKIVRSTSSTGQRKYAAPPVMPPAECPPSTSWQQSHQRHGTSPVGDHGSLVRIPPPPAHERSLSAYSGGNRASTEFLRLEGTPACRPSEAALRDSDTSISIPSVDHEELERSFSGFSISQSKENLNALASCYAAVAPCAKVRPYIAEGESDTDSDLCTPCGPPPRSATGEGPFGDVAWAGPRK
KCNQ2 enhance: potentiators of rat KCNQ2 potassium channel; AID 2239, 2010; Potassium voltage-gated channel subfamily KQT member 2 (Rattus norvegicus), O88943; CHO-K1 KCNQ2, FluxOR thallium flux fluorescence; hits give high values; 310,000 compounds, 0.54% hits; B-score at 10 µM;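 active = fluorescence ratio B-score at least 3 SD of library B-scores, with initial fluorescence B-score within 3 of them, cut at about 5.3 in these data; same plate scores as AID 2156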;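 note: B-score of peak minus minimum over baseline fluorescence ratio after K+ and Tl+ stimulus; positive B-score means potentiation of KCNQ2 with more thallium influx and brighter signal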
* marks the source's active call; other numbers are inactive results; i = inactive; . = not tested or not shown.

SMILES | KCNQ2 inh | KCNQ2 enhance
COc1cc(C)c(Cl)cc1S(=O)(=O)N1CCSC1 | i | 0.25
CC(C)(C)C1=NN(C(=O)c2ccccc2)C(O)(C(C)(C)C)C1 (centres undefined) | i | .
CN1C(=O)C(=O)/C(=C(/O)c2ccc(Br)cc2)C1c1ccccc1F (centres undefined) | i | .
COc1cc(OC)c(OC)cc1CNC(=O)c1cc(=O)[nH]c2ccccc12 | i | 1.52
O=C(CO/N=C/c1ccccc1OC(F)F)N1CCc2ccccc21 | i | .
CN(Cc1cccc(C(F)(F)F)c1)Cc1nc(-c2cnccn2)no1 | i | 1.2
O=C(CNCCc1ccc(F)cc1)Nc1cc(F)ccc1F | i | 0.92
CCC1=NN(C(=O)COc2ccccc2C)C(O)(c2ccncc2)C1 (centres undefined) | i | .
CCCCOc1ccc(OCCNC(=O)C2CCCN2C(=O)Nc2ccccc2)cc1 (centres undefined) | i | .
O=C(CSc1ccc(Cl)cc1)NNC(=O)c1cccnc1 | i | 2.19
Cc1nn(C)c(C(=O)NNC(=S)NCc2ccccc2)c1Cl | i | .
CN(Cc1ccccc1)C(=S)NC(=O)c1ccc(-c2ccccc2)cc1 | i | 7.12*
O=C(O)CCCCCNC(=O)c1cccc(Br)c1 | i | .
CC(=O)N1CCOc2ccc(S(=O)(=O)NCc3ccc(F)cc3)cc21 | i | .
O=C(CN(c1cccc(Cl)c1)S(=O)(=O)c1ccc(Cl)cc1)N1CCc2ccccc2C1 | -6.54* | -6.54
COc1ccc(OC)c(-c2cc(C(=O)NC3CCCC3)c3ccccc3n2)c1 | -6.07* | -6.07
CCn1c(CN(C)c2ccccc2)nc2ccccc21 | i | .
Cc1ccc(O)c(CNc2nc3ccccc3n2C(C)C)c1 | i | .
CC(=O)Nc1ccc(NC(=O)c2ccccc2N(C)S(=O)(=O)c2ccccc2)cc1 | i | .
CCn1cc(C(=O)NCCCN2CCCC(C)C2)c(=O)c2cc(S(=O)(=O)N3CCOCC3)ccc21 (centres undefined) | i | 0.96
CN(C)c1nc(NCc2ccccc2)nc(N/N=C/c2ccccc2F)n1 | i | .
CCCOc1cccc(-c2cc(C(=O)N/N=C/c3cccnc3)c3ccccc3n2)c1 | -5.83* | -5.83
Cc1cccc(Cc2ccc(Cl)nn2)c1 | i | 0.02
CCc1nnc(NC(=O)CSc2nnc(C)c(=O)n2N)s1 | i | .
N#Cc1ccccc1/C=N/Nc1nc(-c2ccccc2)c2cc(Cl)ccc2n1 | i | 0.05
SMILES | KCNQ2 inh | KCNQ2 enhance
CN(C)c1ccc(S(=O)(=O)N(C)C)cc1NC(=O)Cc1cccc2ccccc12 | -7.47* | -7.47
COCCC(=O)N1CCCC(C(=O)c2ccc(C(F)(F)F)cc2)C1 (centres undefined) | i | 6.77*
CCSc1n[nH]c2nc3c(c(=O)n12)C1(CCCC1)Cc1ccccc1-3 | i | .
CSCCC(NS(=O)(=O)c1ccc(Cl)cc1)C(=O)OCc1c(Cl)cccc1Cl (centres undefined) | i | .
CCN(CC)CCn1c2c(c(SCC(=O)Nc3ccc4c(c3)OCCO4)nc1=O)CCCC2 | i | 0.8
COc1ccc(-c2cc(C(=O)N(C)Cc3cccc(OC)c3OC)c3ccccc3n2)cc1OC | i | .
NS(=O)(=O)c1ccc(CCNC(=O)c2ccc(NC3=NC4CS(=O)(=O)CC4S3)cc2)cc1 (centres undefined) | i | .
O=C(N/N=C/c1ccccn1)c1cc(-c2ccc(Cl)cc2)nc2ccccc12 | i | 9.58*
CC1CN(c2nc3ccccc3nc2C(C#N)C(=O)OC2CCCCC2)CC(C)O1 (centres undefined) | -5.94* | -5.94
COc1ccc(/C(N)=N/OC(=O)CSc2ccccc2)cc1OC | -6.03* | -6.03
COCC(C)(C)COS(N)(=O)=O | i | 0.74
N/C(=N\OC(=O)N1c2ccccc2Sc2ccccc21)c1ccccc1 | -6.49* | -6.49
CCC(C)(C)n1nnnc1C(c1ccc(C)cc1)N1CCSCC1 (centres undefined) | i | .
CN(C)CCCNC(=O)C(=O)NCC1OCCN1S(=O)(=O)c1cc(F)ccc1F (centres undefined) | i | 0.48
Cc1cc(C)cc(NC(=S)/C(=C(\[O-])c2ccc(Cl)s2)[n+]2cccc(C)c2)c1 | -6.04* | -6.04
CN(CC(=O)Nc1cccc(F)c1)C(=O)/C=C/c1cc(Br)ccc1OC(F)F | i | 0.06
COc1ccc(-c2nc(CS(=O)CC(=O)NC3CCCc4ccccc43)c(C)o2)cc1OC (centres undefined) | i | .
CCC1(c2ccccc2)C(=O)N(C(=O)OC(C)(C)C)N1C(=O)OC(C)(C)C (centres undefined) | -6.53* | -6.53
O=C(c1ccco1)N1CCN(CCOCCOc2cccc3ccccc23)CC1 | i | 0.35
O=C(CCc1nnc2n(Cc3ccc(F)cc3)c(=O)c3ccccc3n12)N1CCN(c2ccccn2)CC1 | i | .
COCCOC1CCN(C(=O)C2CCC(=O)N(CCc3ccccc3)C2)CC1 (centres undefined) | i | 0.48
COc1ccc(OC)c(S(=O)(=O)N2CCC(C(=O)N3CCCCCC3)CC2)c1 | i | .
COc1cc(OC)cc(C(=O)NCCOC23CC4CC(CC(C4)C2)C3)c1 | i | .
COc1ccccc1N1CCN(/N=C/c2cccc(OC)c2OC)CC1 | -7.28* | -7.28
COc1ccc(Oc2nc(OC)cc(OC)n2)cc1 | i | 0.06
SMILES | KCNQ2 inh | KCNQ2 enhance
O=C(Nc1ccc(Br)cc1)c1cccc(OC(=S)N2CCOCC2)c1 | i | 0.34
Cc1ccc(CNC(=O)CNC(=O)c2ccc(Br)o2)cc1 | i | 0.81
Cc1ccccc1C=Nc1ccccc1C(N)=O | i | .
CC(CCc1ccccc1)NC(=O)CN1CCc2ccccc2C1 (centres undefined) | -5.79* | -5.79
CN(C)CCN(C(=O)c1ccc2c(c1)CCCC2)c1nc2cc3c(cc2s1)OCCO3 | -7.82* | -7.82
CCC1(c2ccc(Cl)cc2)NC(=S)N(c2ccccc2)N1 (centres undefined) | i | 11.1*
CO/N=C/C(=N\Nc1cc(OC)cc(OC)c1)C(=O)c1ccccc1 | -5.8* | -5.8
Cc1cc(SC#N)cc(C)c1NC(=O)CCl | i | 6.31*
Cc1ccc(C)c(NS(=O)(=O)c2cc(C(=O)Nc3ccccc3-c3ccccc3)ccc2Cl)c1 | -7.09* | -7.09
COc1ccccc1C(=O)NC(CCSC)C(=O)N1CCC(Cc2ccccc2)CC1 (centres undefined) | -7.15* | -7.15
O=C(O)Cn1nnc(-c2ccc(OCc3ccccc3)cc2)n1 | i | 0.11
O=C(Nc1ccccc1N1CCCC1)c1cc(Cl)ccc1Cl | -5.74* | -5.74
Cc1ccccc1OCC(=O)OCC(=O)Nc1cc(S(C)(=O)=O)ccc1Cl | i | .
O=C(NC(=S)N1CCc2ccccc21)c1ccccc1Br | i | 13.9*
Cc1nn(C(C)C(=O)O)c(=O)c2c1sc1ccccc12 (centres undefined) | i | .
CC1=Nc2ccccc2N=C(NC(=O)c2ccccc2)C1c1ccccc1 (centres undefined) | i | .
COc1ccccc1CNC(=O)c1ccc(NC2=NC3CS(=O)(=O)CC3S2)cc1 (centres undefined) | i | 0.17
Cc1ccc(-c2nnc(N3CCOCC3)c3ccccc23)cc1S(=O)(=O)N(C)C | i | 0.17
CCN(CC)C(=O)C(=O)c1cn(CCOc2ccccc2)c2ccccc12 | -7.35* | -7.35
CCn1cc(CCCC(=O)NCc2ccccc2OC)c2ccccc21 | i | .
CCN1CCN(CCNC(=O)c2ccc(CS(=O)c3ccc(Br)cc3)o2)CC1 (centres undefined) | i | 5.61*
